Data from PubChem BioAssay AID1159580 (chemical genetic matrix, 2015).
Out of some 5,500 compounds screened, about 2,000 (36%) were called active. About 18% were inconclusive and are not listed. Rule as the data show it: active = normalized growth mostly below about 0.91 (no sharp cut-off); inconclusive = no clear call, values can overlap the other calls; inactive = mostly above about 0.92. The list shows a part of the results.

Assay: chemical genetic growth profiling, strain panel (AID 1159580);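 also: tested at 20 µM; growth read once vehicle control cultures reached saturation at 30 °C; 1 = growth at the plate median or of vehicle wells; lower values mean less growth of the strain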
Settings: S. cerevisiae deletion strains, growth OD

Measured: normalized growth

CC(=O)O[C@H]1CCC2(C)C3=C(CCC2C1(C)C)[C@]1(C)CCC(C(C)CCC=C(C)C)[C@@]1(C)CC3 (stereo not given in full)
inactive: locus YAL021C, strain ccr4, hits give low values 1.05 | locus YAL026C, strain drs2, hits give low values 0.971 | locus YAL030W, strain snc1, hits give low values 0.996 | locus YBL061C, strain skt5, hits give low values 0.99 | locus YBR009C, strain hhf1, hits give low values 0.998 | locus YBR023C, strain chs3, hits give low values 0.984 | locus YBR171W, strain sec66, hits give low values 0.994 | locus YBR231C, strain swc5, hits give low values 0.961 | locus YBR279W, strain paf1, hits give low values 0.996 | locus YCL011C, strain gbp2, hits give low values 1.01 | locus YCL016C, strain dcc1, hits give low values 1.01 | locus YCL061C, strain MRC1, hits give low values 0.995 | locus YCL069W, strain vba3, hits give low values 0.999 | locus YCR088W, strain abp1, hits give low values 1 | locus YDL005C, strain med2, hits give low values 0.983 | locus YDL040C, strain nat1, hits give low values 0.991 | locus YDR001C, strain nth1, hits give low values 1.01 | locus YDR069C, strain doa4, hits give low values 0.966 | locus YDR137W, strain rgp1, hits give low values 0.957 | locus YDR159W, strain sac3, hits give low values 0.965 | locus YDR195W, strain ref2 0.958 | locus YDR297W, strain sur2, hits give low values 0.993 | locus YDR334W, strain swr1, hits give low values 1 | locus YDR335W, strain msn5, hits give low values 1.01 | locus YDR392W, strain spt3, hits give low values 0.979 | locus YEL003W, strain gim4, hits give low values 0.969 | locus YEL037C, strain rad23, hits give low values 0.999 | locus YEL061C, strain CIN8 (second series), hits give low values 1.01 | locus YER015W, strain faa2, hits give low values 0.996 | locus YER016W, strain bim1, hits give low values 0.995 | locus YER111C, strain swi4, hits give low values 0.986 | locus YER155C, strain BEM2 (second series), hits give low values 1.02 | locus YFR010W, strain ubp6, hits give low values 0.97 | locus YGL167C, strain pmr1, hits give low values 0.99 | locus YGL173C, strain kem1, hits give low values 0.971 | locus YGL227W, strain vid30, hits give low values 0.996 | locus YGL240W, strain doc1, hits give low values 0.988 | locus YGL253W, strain hxk2, hits give low values 0.933 | locus YHR013C, strain ard1, hits give low values 1.02 | locus YHR027C, strain rpn1, hits give low values 0.993 | locus YHR030C, strain SLT2, hits give low values 0.968 | locus YHR079C, strain IRE1, hits give low values 0.994 | locus YHR142W, strain chs7, hits give low values 0.994 | locus YJL092W, strain hpr5, hits give low values 0.996 | locus YJL095W, strain BCK1 (second series), hits give low values 0.999 | locus YJL095W, strain BCK1, hits give low values 0.956 | locus YJL115W, strain asf1, hits give low values 0.987 | locus YJL129C, strain trk1, hits give low values 0.977 | locus YJL154C, strain vps35, hits give low values 0.999 | locus YJL164C, strain tpk1, hits give low values 1.03 | locus YJL166W, strain qcr8, hits give low values 0.98 | locus YJL187C, strain SWE1, hits give low values 0.997 | locus YJR066W, strain TOR1, hits give low values 0.937 | locus YKL160W, strain elf1, hits give low values 1.03 | locus YKR026C, strain gcn3, hits give low values 0.992 | locus YKR091W, strain srl3, hits give low values 1 | locus YLL001W, strain dnm1, hits give low values 0.958 | locus YLL026W, hits give low values 1 | locus YLL041C, strain sdh2, hits give low values 1 | locus YLR027C, strain aat2, hits give low values 1 | locus YLR113W, strain HOG1, hits give low values 0.957 | locus YLR221C, strain rsa3, hits give low values 0.98 | locus YLR258W, strain gsy2, hits give low values 0.999 | locus YLR262C, strain YPT6 (second series), hits give low values 0.951 | locus YLR320W, strain mms22, hits give low values 0.995 | locus YLR342W, strain FKS1, hits give low values 1 | locus YLR357W, strain rsc2, hits give low values 0.996 | locus YLR370C, strain arc18, hits give low values 0.988 | locus YLR384C, strain iki3, hits give low values 0.968 | locus YML120C, strain ndi1, hits give low values 1.01 | locus YMR058W, strain fet3, hits give low values 0.975 | locus YMR125W, strain sto1, hits give low values 1.02 | locus YMR129W, hits give low values 1 | locus YMR205C, strain PFK2, hits give low values 1.03 | locus YMR231W, strain pep5, hits give low values 0.983 | locus YNL071W, strain lat1, hits give low values 1.04 | locus YNL183C, strain NPR1, hits give low values 0.896 | locus YNL209W, strain ssb2, hits give low values 1.01 | locus YNL248C, strain rpa49, hits give low values 0.97 | locus YNL322C, strain KRE1 (second series), hits give low values 0.978 | locus YNR049C, strain mso1, hits give low values 0.988 | locus YOR001W, strain rrp6, hits give low values 0.923 | locus YOR070C, strain gyp1, hits give low values 1 | locus YOR080W, strain dia2, hits give low values 0.969 | locus YOR083W, strain WHI5, hits give low values 1.02 | locus YOR106W, strain vam3, hits give low values 1.02 | locus YOR231W, strain MKK1, hits give low values 0.969 | locus YOR265W, strain rbl2, hits give low values 1.01 | locus YOR270C, strain vph1, hits give low values 0.814 | locus YOR290C, strain snf2, hits give low values 1.02 | locus YPL051W, strain arl3, hits give low values 0.989 | locus YPL078C, strain atp4, hits give low values 1.04 | locus YPL106C, strain sse1, hits give low values 1.09 | locus YPL240C, strain hsp82, hits give low values 0.994 | locus YPL256C, strain CLN2, hits give low values 0.979
